Screening results from PubChem BioAssay.
Hits are enriched below; roughly 11% of the tested compounds scored in any of these assays.
IMPase cell inh – qHTS Assay for Identifying the Cell-Membrane Permeable IMPase Inhibitors. inhibition (IP1 accumulation), % at 46.1 µM. CHO-M1 cells, IP1 accumulation, HTRF TR-FRET ratio. AID 901, 2007. 120,000 tested, under 10 active. Inositol monophosphatase 1 (Rattus norvegicus), P97697; active = well fitted curve in the direction sought with a large enough effect in the signal ratio, not every such curve was filed as active; inconclusive = small, poorly fitted or top-dose-only effect, or a change in a side signal; inactive = no such curve, though single readings can be large or run the other way; the % refers to the signal ratio;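 note: cells stimulated with carbachol in lithium chloride buffer; higher means more IMPase inhibition seen as more IP1 and lower FRET ratio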
Target sequence (P97697 whole entry, looked up): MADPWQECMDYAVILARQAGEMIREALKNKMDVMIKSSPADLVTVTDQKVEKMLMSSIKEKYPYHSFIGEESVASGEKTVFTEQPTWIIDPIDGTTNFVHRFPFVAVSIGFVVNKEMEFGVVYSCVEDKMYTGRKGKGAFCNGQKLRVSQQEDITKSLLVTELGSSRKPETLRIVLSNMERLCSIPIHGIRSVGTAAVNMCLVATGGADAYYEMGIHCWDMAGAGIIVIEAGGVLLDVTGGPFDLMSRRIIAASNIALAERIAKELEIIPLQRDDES
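CHO-M1 cells (CHO stably expressing M1 receptor), compound up to 46 uM final, stimulated with carbachol (50 uM as added) in buffer with 50mM LiCl, pH 7.4, 30 min at 37C. Cytosolic IP1 read by TR-FRET; AC50 from Hill fits.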
HPGD inh – qHTS Assay for Inhibitors of HPGD (15-Hydroxyprostaglandin Dehydrogenase) | 4.3% of 150,000 active | 15-hydroxyprostaglandin dehydrogenase [NAD(+)] (Homo sapiens), P15428 | purified HPGD, NADH fluorescence kinetic, PGE2 substrate | Potency, µM, hits mostly inhibitors
Target sequence (P15428 whole entry, looked up): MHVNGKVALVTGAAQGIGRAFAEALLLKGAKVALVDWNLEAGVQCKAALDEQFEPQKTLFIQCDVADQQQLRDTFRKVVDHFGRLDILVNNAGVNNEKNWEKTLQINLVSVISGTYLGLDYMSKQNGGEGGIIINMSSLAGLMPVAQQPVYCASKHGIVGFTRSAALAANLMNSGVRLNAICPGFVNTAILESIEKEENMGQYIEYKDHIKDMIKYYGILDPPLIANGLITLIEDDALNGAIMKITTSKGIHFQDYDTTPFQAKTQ
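NADH formation kinetics: reaction with 30 uM PGE2 and 1 mM NAD+ (final), 20 nM enzyme, Tris-HCl pH 8 with Tween 20, after 15 min compound preincubation at room temperature. Fluorescence change, last versus first of five reads.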
PNC assembly inh – High Content Assay for Compounds that inhibit the Assembly of the Perinucleolar Compartment | AID 2417, 2010 | PC3M PTB-GFP, PNC prevalence imaging, 16 h; hits give low values | activity change (PNC), negative = inhibition, % at 10 µM | 3.1% of 140,000 active;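 active = readout at or below -70, meaning at least 70% loss of cells showing the perinucleolar compartment, a nuclear body marking cancer cells; inconclusive = readout between -30 and a set limit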
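Compounds are pinned in duplicate onto adhered PC3M cells stably expressing GFP-tagged PTB and incubated 16 h at 37 C. Cells are then fixed, nuclei stained with Hoechst, and PNC-positive cells counted.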
IMPase Li cell – qHTS Assay for Identifying the Cell-Membrane Permeable IMPase Inhibitors: Potentiation with Lithium. CHO-M1 cells, IP1 TR-FRET (IP-One), carbachol + lithium. Potency, µM (top dose mostly 59.4 µM), hits mostly inhibitors. 0.35% of 210,000 active. AID 1457, 2008; active = well fitted inhibition curve with a large enough effect; inconclusive = small, poorly fitted or top-dose-only effect; inactive = no such curve, though single readings can be large or run the other way;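 note: IP1 builds up when IMPase is blocked and the TR-FRET signal falls; nearly all actives have a fitted effect of over 50% in size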
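CHO cells stably expressing M1 receptor (2000/well) were cultured 16–30 h, then exposed to compounds with a small lithium addition for 30 min at 37C. IP1 was measured by TR-FRET competition; AC50 from Hill fits.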
ALDH1A1 inh – qHTS Assay for Inhibitors of Aldehyde Dehydrogenase 1 (ALDH1A1) | Purified ALDH1A1, NADH fluorescence, propionaldehyde substrate | 7.3% of 220,000 active | Potency, µM (highest dose often 75.3 µM), usual class: inhibitors | Aldehyde dehydrogenase 1A1 (Homo sapiens), P00352
Numbers stand for hits; i = inactive; ? = inconclusive; nt = no result given; [ ] = another dose, or the depositor's remark. Unless noted, calls come from the whole dose curve; as a rule, active = well fitted inhibition curve with a large enough effect (not every such curve was filed as active); inconclusive = small, poorly fitted or top-dose-only effect, or another doubt; inactive = no such curve, though single readings can be large or run the other way.

SMILES	IMPase cell inh	HPGD inh	PNC assembly inh	IMPase Li cell	ALDH1A1 inh
COc1ccccc1Nc1nc(-c2sc(NC(=O)c3ccccc3)nc2C)cs1	i	?	i	i	13µM
c1ccc(-c2nc3c([nH]2)CCc2nonc2-3)cc1	nt	nt	nt	i	4.5µM
CCOP(=O)(O)c1ccccc1OCCOCCOc1ccccc1P(=O)(O)OCC	i	i	?	i	4µM
CCOC(=O)CCSc1nnc(-c2cccnc2)n1-c1ccccc1OC	i	i	?	i	i
COc1cc(C2NC(=S)NC3=C2CCc2ccccc23)cc(OC)c1OC (centres undefined)	nt	i	?	i	?
COc1ccc(NC(=O)C(OC)c2ccccc2)cc1Cl (centres undefined)	nt	i	?	i	13µM
CC1(C)CC(=O)C(C=NCC(N)=O)=C(O)C1	i	i	i	nt	i
CCNc1ccc(S(=O)(=O)N(C)C)cc1NCC(=O)Nc1ccccc1Br	nt	nt	nt	i	25.1µM
COC(=O)C1=C(COc2ccc(C=O)cc2OC)NC(=O)NC1c1cc(C)ccc1C (centres undefined)	nt	i	i	i	6.3µM
CCN(CC)S(=O)(=O)c1ccc(NS(=O)(=O)c2cccs2)cc1	nt	nt	nt	i	?
CCc1[nH]nc2c1C1(CCN(C(=O)c3ccccc3)CC1)C(C#N)=C(N)O2	i	i	i	i	?
CCC(=O)N[C@@H]1Cc2ccccc2[C@@H](c2ccccc2)C1	i	i	nt	i	i
CC(=O)NC1=NC(=O)C(C)S1 (centres undefined)	i	i	i	i	i
O=c1cc(N=Nc2ccc(O)cc2)[nH]c(=O)[nH]1	nt	i	nt	i	i[13.5 µM]
COc1cc([N+](=O)[O-])ccc1NC(=O)C[n+]1cccc(C(C)=O)c1	nt	nt	nt	i	?
Nc1ccccc1-c1nc2ccccc2[nH]1	i	?	-83	i	?
CC1(CC(=O)Nc2ccccc2)NC(=S)N(c2ccccc2)N1 (centres undefined)	nt	nt	nt	i	11.2µM
CN(C)c1ccc(CNCCC2(O)CCOC(C)(C)C2)cc1 (centres undefined)	i	i	i	i	?
O=c1c(Cl)c(Cl)cnn1Cc1nnc(-c2ccc(Cl)cc2)o1	nt	nt	nt	i	8.9µM
Cc1cc(O)cc(O)c1C(=O)OC1(C)C(=O)C=C2C=C(/C=C/CO)OC=C2C1=O (centres undefined)	nt	i	nt	i	22µM
COC(=O)c1ccc(S(=O)(=O)c2ccccc2)c(N)c1	i	?	i	i	?
CC(=O)Nc1ccc(C(=O)Nc2cc(C(F)(F)F)ccc2-n2cnc3ccccc32)cc1	nt	14µM	i	i	?
CC1CCN(Cc2c(C#N)c3ccccc3n2C)CC1	i	i	i	i	32µM
O=C(Oc1ccc(N(Cc2cccs2)C2=NS(=O)(=O)c3ccccc32)cc1)c1ccco1	i	i	?	i	28µM
Cc1ccc(C(=O)Nc2sc(C)c(-c3ccccc3)c2C(N)=O)cc1[N+](=O)[O-]	i	25µM	i	i	10µM
SMILES	IMPase cell inh	HPGD inh	PNC assembly inh	IMPase Li cell	ALDH1A1 inh
O=C(NCc1ccco1)c1cc2sccc2n1Cc1ccccc1	i	16µM	i	i	?
O=C1C2CC=C(Cl)CC2C(=O)N1CCCCCCN1C(=O)C2CC=C(Cl)CC2C1=O (centres undefined)	i	15.8µM	?	i	22.4µM
CCCCC(=O)NC(=S)NNC(=O)CC#N	i	i	i	i	22µM
CCOc1ccc(Cn2nnc(C(=O)NCc3ccc(OC)cc3)c2N)cc1	?	i	i	11µM	i
O=C(c1ccc(Br)o1)N(Cc1ccccc1)Cc1ccccc1	nt	i	i	i	0.79µM
COc1ccc(OCc2nn3c(Cn4cnc5ccccc54)nnc3s2)cc1	i	14µM	i	i	22µM
Cc1ccc(NC(=S)NC(=O)c2c(-c3ccccc3Cl)noc2C)cc1	i	i	i	i	7.94µM
OC1(c2ccc(F)cc2)CCN(Cc2nnnn2Cc2cccs2)CC1	i	i	i	i	4.5µM
Cc1ccc(C2CC(=O)Oc3cc(C)c(Cl)cc32)cc1 (centres undefined)	nt	i	nt	i	i
NC(=O)Cn1c(=O)n(C2CCCCC2)c(=O)c2c3c(sc21)CCCCC3	i	i	i	i	?
CCCCC(=O)NC(=S)Nc1cc([N+](=O)[O-])ccc1OC	nt	nt	nt	i	?
O=[N+]([O-])/C=C\c1ccc(N2CCCC2)c(F)c1	nt	nt	nt	i	?
C=CCSc1n[nH]c(-c2ccc(OCCC)cc2)n1	i	?	i	i	i
Cc1ccc(NC(=O)c2cc(S(=O)(=O)NCCC3=CCCCC3)ccc2F)cc1	i	i	?	i	22µM
O=C(CSc1ncccn1)NCc1ccc(F)cc1	i	i	i	i	i
Cc1ccc(NC(=O)CCSc2ccccn2)cc1	nt	i	?	i	i
CCN(CC)C(=O)c1ccc(Nc2nnc(-c3ccc(C)c(S(=O)(=O)NC)c3)c3ccccc23)cc1	i	nt	nt	nt	nt
C[C@H](N)c1nnc(SCc2ccc(Cl)cc2Cl)o1	i	i	i	i	i
CCOC(=O)c1c(Nc2nc(C)c(C(=O)NC)s2)sc(C)c1C	i	i	-81.8	i	i
COc1ccc(OCc2cccc(C(=O)Nn3cc([N+](=O)[O-])cn3)c2)cc1	i	i	-99	i	i
N#CCCCS(=O)(=O)c1nnnn1-c1ccc(Br)cc1	nt	i	nt	i	20µM
CCC1=C2CC[C@H]3C(=O)N(c4ccccc4)C(=O)[C@H]3[C@H]2[C@@]2(Cc3ccccc3)C(=NCC3CC3)OC(=O)N2C1=O	nt	i	nt	i	i
COc1ccc(NC(=S)N(CCc2c(C)[nH]c3ccccc23)Cc2cccnc2)cc1	nt	i	i	i	i
Cc1ccc2c(COC(=O)c3c(C)noc3C)cc(=O)oc2c1	nt	nt	nt	i	?
O=C(c1cc(-c2ccccc2Cl)on1)N1CCN(C(=O)c2ccco2)CC1	i	i	?	i	i
COc1cc(/C=C2\C(=O)N(CCC#N)N=C2C)ccc1OCC(=O)Nc1ccccc1	nt	10µM	i	i	13µM
Cc1ccccc1C(=O)Nc1nc(=S)ss1	i	14.1µM	?	i	3.16µM
CC(C)C1Nc2ccc(C(=O)O)cc2C2C=CCC21 (centres undefined)	nt	nt	nt	i	?
N#Cc1cccc(NC(=O)N2CCC3(CC2)CCN(C(=O)c2cccc(F)c2)CC3)c1	nt	i	nt	i	i
C/C(=N\NC(=O)CNc1ccc(F)cc1)c1cc2ccccc2o1	nt	nt	nt	i	11.2µM
